Test results taken from PubChem BioAssay.
The source made the active and inactive calls.

What was measured:
[1] = binders of probe aFSTL3 on microarray, primary screen, stem cell growth factor project, biochemical, small-molecule microarray, fluorescence 635/667 (AID 1064); settings: higher = more signal;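 further: measures binding of the biotinylated anti-FSTL3 antibody to printed compounds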
[2] = binders from COS7 lysate, DM2A8 probe, primary screen, torsin A project, cell lysate, small-molecule microarray, fluorescence 635/667 (AID 1065); settings: higher = more signal, COS7 lysate expressing mutant human TOR1A
[3] = binders of probe aFGF2 on microarray, primary screen, stem cell growth factor project, biochemical, small-molecule microarray, fluorescence 635/667 (AID 1067); settings: higher = more signal;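 further: measures binding of biotinylated aFGF2 protein to printed compounds on slides; z-score merges feature fluorescence and signal-to-noise across triplicate slides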
[4] = binders of probe aFGF10 on microarray, primary screen, stem cell growth factor project, biochemical, small-molecule microarray, fluorescence 635/667 (AID 1071); settings: higher = more signal;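 further: score merges 667 nm spot intensity and signal to noise from triplicate slides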
[5] = target: Neurogenic locus notch homolog protein 2 (Homo sapiens) (UniProt Q04721); assay: Notch2 binders on small-molecule microarrays, primary screen, biochemical, small-molecule microarray, 635 nm fluorescence, stem cell growth factors (AID 1073); settings: Notch2 binding, higher = more signal
[6] = target: Pro-neuregulin-1, membrane-bound isoform (Homo sapiens) (UniProt Q02297); assay: NRG1 binders on small-molecule microarrays, primary screen, psychiatric disease protein project, biochemical, small-molecule microarray, fluorescence 635/667 (AID 1075); settings: NRG1 binding, 635 nm fluorescence, higher = more signal;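 further: score combines 667 nm spot fluorescence with signal to noise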
[7] = system: Neuregulin-1 EGF-like domain; assay: binders of neuregulin-1 EGF-like domain, primary screen, biochemical, small-molecule microarray, 635 nm fluorescence (AID 1081); settings: small-molecule microarray binding, higher = more signal;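 further: binding of the protein to compounds printed on small-molecule microarray slides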
[8] = FRG1 promoter luciferase signal modulators, primary screen, FRG1 inhibition for FSHD, cell-based, C2C12 myotubes, firefly/Renilla luciferase, luminescence (AID 1084); settings: higher = more signal, called active from +8 up or from −8 down
[9] = binders of probe aFST on microarray, primary screen, stem cell growth factor project, biochemical, small-molecule microarray, fluorescence 635/667 (AID 1086); settings: higher = more signal;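 further: score merges 667 nm fluorescence with signal-to-noise of each printed compound spot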
[10] = binders of probe aHhip on microarray, primary screen, stem cell growth factor project, biochemical, small-molecule microarray, fluorescence 635/667 (AID 1087); settings: higher = more signal;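 further: score merges spot fluorescence at 667nm with spot signal to noise ratio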

Chain of Neurogenic locus notch homolog protein 2 (Homo sapiens) (Q04721 whole entry, looked up, canonical isoform): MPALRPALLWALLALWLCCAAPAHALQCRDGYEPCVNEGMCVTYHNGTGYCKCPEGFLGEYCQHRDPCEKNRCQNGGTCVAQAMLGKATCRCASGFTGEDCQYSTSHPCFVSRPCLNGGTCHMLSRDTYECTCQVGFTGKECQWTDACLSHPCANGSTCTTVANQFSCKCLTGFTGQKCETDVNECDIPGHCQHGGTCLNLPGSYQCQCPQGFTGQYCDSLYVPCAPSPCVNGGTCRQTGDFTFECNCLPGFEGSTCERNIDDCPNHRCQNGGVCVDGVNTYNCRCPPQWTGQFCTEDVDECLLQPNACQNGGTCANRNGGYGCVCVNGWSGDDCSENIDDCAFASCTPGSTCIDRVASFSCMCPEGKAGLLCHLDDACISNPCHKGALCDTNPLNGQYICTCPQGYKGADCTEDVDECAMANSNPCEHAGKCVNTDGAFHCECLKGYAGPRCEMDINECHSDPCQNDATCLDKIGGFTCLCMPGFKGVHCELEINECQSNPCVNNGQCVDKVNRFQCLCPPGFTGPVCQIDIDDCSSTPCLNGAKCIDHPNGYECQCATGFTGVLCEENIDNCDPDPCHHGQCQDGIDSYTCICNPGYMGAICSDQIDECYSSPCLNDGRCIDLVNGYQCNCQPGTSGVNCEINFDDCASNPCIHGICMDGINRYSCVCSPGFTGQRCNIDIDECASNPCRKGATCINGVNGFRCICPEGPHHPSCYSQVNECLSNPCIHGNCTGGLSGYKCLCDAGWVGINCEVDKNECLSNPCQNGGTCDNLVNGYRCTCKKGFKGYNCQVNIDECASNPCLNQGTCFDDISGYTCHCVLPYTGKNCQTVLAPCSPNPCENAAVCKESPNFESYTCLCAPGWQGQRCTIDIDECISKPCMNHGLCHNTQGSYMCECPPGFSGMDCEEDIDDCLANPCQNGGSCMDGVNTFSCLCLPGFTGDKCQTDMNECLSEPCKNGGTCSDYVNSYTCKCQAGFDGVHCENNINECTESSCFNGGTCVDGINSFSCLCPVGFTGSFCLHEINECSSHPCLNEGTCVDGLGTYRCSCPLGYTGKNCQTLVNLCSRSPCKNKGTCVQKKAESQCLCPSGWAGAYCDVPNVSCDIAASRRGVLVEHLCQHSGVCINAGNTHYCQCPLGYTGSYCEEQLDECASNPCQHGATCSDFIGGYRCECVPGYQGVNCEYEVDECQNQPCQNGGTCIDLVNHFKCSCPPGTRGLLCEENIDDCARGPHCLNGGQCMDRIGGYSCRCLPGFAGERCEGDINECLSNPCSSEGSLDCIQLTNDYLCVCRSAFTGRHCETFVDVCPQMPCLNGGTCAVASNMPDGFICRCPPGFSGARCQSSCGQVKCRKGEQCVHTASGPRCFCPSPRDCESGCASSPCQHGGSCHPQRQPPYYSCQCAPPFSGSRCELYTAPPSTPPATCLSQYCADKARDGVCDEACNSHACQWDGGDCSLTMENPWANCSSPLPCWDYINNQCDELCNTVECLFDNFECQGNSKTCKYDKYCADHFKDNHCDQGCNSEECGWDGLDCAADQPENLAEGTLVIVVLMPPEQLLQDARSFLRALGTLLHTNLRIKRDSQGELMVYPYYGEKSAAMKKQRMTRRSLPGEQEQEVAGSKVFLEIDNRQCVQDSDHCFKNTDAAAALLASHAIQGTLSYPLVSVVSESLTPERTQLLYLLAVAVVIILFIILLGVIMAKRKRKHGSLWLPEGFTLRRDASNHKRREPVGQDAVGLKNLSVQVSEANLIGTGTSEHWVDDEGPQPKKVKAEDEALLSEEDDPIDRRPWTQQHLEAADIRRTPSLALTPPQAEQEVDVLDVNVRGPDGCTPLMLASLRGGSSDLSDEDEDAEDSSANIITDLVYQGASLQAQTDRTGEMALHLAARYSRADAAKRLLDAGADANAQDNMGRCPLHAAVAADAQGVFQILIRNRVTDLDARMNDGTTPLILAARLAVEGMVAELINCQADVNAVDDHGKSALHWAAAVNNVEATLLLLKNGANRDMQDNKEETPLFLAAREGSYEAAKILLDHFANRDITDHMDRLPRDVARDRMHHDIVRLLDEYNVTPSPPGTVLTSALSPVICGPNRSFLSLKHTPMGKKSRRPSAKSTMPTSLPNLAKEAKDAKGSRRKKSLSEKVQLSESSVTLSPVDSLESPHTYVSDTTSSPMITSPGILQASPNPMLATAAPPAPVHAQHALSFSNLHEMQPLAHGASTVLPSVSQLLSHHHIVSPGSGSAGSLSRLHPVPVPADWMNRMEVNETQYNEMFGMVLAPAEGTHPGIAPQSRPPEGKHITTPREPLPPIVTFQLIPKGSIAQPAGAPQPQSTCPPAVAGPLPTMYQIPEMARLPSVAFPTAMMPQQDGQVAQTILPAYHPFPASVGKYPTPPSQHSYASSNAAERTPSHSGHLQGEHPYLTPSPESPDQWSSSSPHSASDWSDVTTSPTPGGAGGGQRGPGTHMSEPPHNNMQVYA
Chain of Pro-neuregulin-1, membrane-bound isoform (Homo sapiens) (Q02297 whole entry, looked up, the tested form may be a part, canonical isoform): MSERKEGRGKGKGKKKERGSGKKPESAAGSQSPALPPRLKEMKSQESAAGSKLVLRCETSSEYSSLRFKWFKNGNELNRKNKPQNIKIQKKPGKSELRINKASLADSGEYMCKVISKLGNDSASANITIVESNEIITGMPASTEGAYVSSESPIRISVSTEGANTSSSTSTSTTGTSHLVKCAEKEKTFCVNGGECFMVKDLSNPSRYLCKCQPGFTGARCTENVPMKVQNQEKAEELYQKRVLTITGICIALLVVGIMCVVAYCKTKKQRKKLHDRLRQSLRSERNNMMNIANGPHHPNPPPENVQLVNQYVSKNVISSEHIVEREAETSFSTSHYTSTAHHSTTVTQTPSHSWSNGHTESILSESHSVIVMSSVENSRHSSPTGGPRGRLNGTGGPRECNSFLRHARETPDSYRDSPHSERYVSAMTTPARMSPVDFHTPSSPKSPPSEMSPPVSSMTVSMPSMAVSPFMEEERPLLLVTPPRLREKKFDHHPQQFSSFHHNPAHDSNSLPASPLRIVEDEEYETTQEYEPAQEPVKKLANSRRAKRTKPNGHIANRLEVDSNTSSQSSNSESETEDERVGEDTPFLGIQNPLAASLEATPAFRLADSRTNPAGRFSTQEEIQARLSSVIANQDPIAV

SMILES | composite z-score [1] | composite z-score [2] | composite z-score [3] | composite z-score [4] | composite z-score [5] | composite z-score [6] | composite z-score [7] | z-score [8] | composite z-score [9] | composite z-score [10]
Cc1c(NC(=O)/C(C#N)=C/c2cccc([N+](=O)[O-])c2)c(=O)n(-c2ccccc2)n1C | -0.365 | 0.322 | -0.112 | 0.0969 | 1.01 | 1.41 | 1.05 | 0.807 (inactive) | -0.0089 | -0.0994
COCCOC(=O)N1C(=O)[C@@]2(c3ccccc31)[C@H](c1ccc(OCCO)cc1)N1[C@H](c3ccccc3)[C@H](c3ccccc3)OC(=O)[C@H]1[C@@H]2C(=O)N1CCc2cc(OC)c(OC)cc2C1 | -0.128 | 0.974 | 0.123 | 1.15 | 1.33 | 1.29 | 1.28 | -1.82 (inactive) | 0.799 | 0.176
CC[C@@H]1C=C(C(=O)O)[C@H](c2cccc3ccccc23)N1S(=O)(=O)c1ccc(C)cc1 | -0.0805 | -0.26 | -0.0162 | 0.184 | 0.709 | 1.94 | 0.573 | -3.41 (inactive) | 0.279 | -0.0645
COCCCNC(=O)[C@]1(Cc2ccccc2)N=C(c2ccc(OCCCO)cc2)O[C@@H]1c1ccccc1CN=[N+]=[N-] | 0.134 | 0.719 | 0.0584 | 1.03 | 1.49 | 1.87 | 0.837 | -2.22 (inactive) | 0.88 | -0.156
C[C@H]1C2[C@H](Cc3ccccc3)NC(=O)[C@]23C(=O)NCC(=O)N2CCC[C@H]2C(=O)NC/C=C/CCC/C=C/C3[C@@H]2O[C@]12C (stereo not given in full) | -0.106 | -0.511 | -0.191 | -0.261 | -0.754 | -0.0754 | -0.125 | -0.111 (inactive) | -0.653 | -0.249
CCOc1cc(C(O)C2C=CC3C(=O)N(c4ccccc4)C(=O)C3N2Nc2ccc(C(C)C)cc2)ccc1O (stereo not given) | 0.0696 | 0.201 | -0.0254 | 0.707 | 1.52 | 1.36 | 1.31 | 0.698 (inactive) | 1.17 | -0.0237
C=CC[C@@]1(C(=O)N2CCCCC2)N=C(c2ccc(OCCCO)cc2)O[C@@H]1c1ccccc1N=[N+]=[N-] | 0.292 | -0.0912 | -0.0198 | 0.555 | 1.55 | 1.4 | 1.23 | -0.546 (inactive) | 0.833 | -0.0618
CCN(CC)c1ccc(N2CC=CC34O[C@@H]5/C=C\CCC(C)OC(=O)C5[C@H]3C(=O)N(CCCCCO)[C@@H]4C2=O)cc1 (stereo not given in full) | -0.129 | -0.474 | -0.103 | -0.497 | -1.45 | -0.551 | -0.506 | 0.376 (inactive) | -0.284 | -0.37
COCCOC(=O)N1C(=O)[C@@]2(c3cc(C#CC4=CCCCC4)ccc31)[C@H](C(N)=O)[C@H]1C(=O)O[C@H](c3ccccc3)[C@H](c3ccccc3)N1[C@@H]2c1ccc(O)cc1 | -0.0926 | 0.368 | 0.0122 | 0.683 | 1.28 | 0.758 | 1.11 | -0.95 (inactive) | 0.416 | 0.0623
C=C(CCCC)C(=O)CC[C@@H](OC(C)=O)c1ccc(CO)o1 | -0.327 | 0.349 | -0.0729 | 0.726 | -0.426 | -0.306 | -0.0318 | 0.514 (inactive) | 0.911 | 0.0505
O=C(NCc1ccccc1)[C@@H]1c2ccccc2C(=O)N(C2Cc3ccccc3C2)[C@H]1c1ccc(CO)cc1 | 0.335 | 0.0455 | 0.0017 | 0.526 | 0.501 | 1.02 | 0.971 | -2.38 (inactive) | 0.435 | -0.181
[N-]=[N+]=Nc1ccccc1C[C@@]1(C(=O)N2CCCCC2)N=C(c2ccc(OCCCO)cc2)O[C@@H]1c1ccccc1N=[N+]=[N-] | 1.23 | 0.436 | 0.286 | 0.758 | 1.6 | 0.429 | 1.17 | -2.04 (inactive) | 1.14 | -0.121
Cc1ccc(S(=O)(=O)N2C[C@@H](C(=O)O)[C@H](Sc3ccccc3)C[C@H]2c2ccccc2)cc1 | 0.265 | 0.57 | 0.172 | 1.15 | 1.61 | 1.3 | 1.12 | -2.97 (inactive) | 1.56 | -0.34
O=C1[C@H]2C=C(Br)[C@H](C[C@@H]2OCCCCCCO)[C@@]12CO2 | 0.125 | 0.629 | -0.0443 | -0.0632 | -0.565 | -0.429 | -0.394 | -0.0205 (inactive) | 0.0363 | 0.122
CCCCCCc1nc(-c2ccc(-c3ccc(Cl)c(Cl)c3)o2)c(C)c2c1[Si](C(C)C)(C(C)C)OC2 | -0.495 | -0.866 | -0.144 | -0.475 | -0.363 | 0.0643 | -0.416 | 0.333 (inactive) | -0.0878 | 0.0505
Cc1ccc([C@H]2C(C(=O)O)=CCN2S(=O)(=O)c2ccc(C)cc2)cc1 | -0.0451 | 0.0722 | -0.0271 | 0.231 | 0.539 | 1.24 | 1.1 | -0.186 (inactive) | 0.224 | -0.0305
C=CCOC(=O)[C@H]1[C@@H]2C(=O)O[C@@H](c3ccccc3)[C@@H](c3ccccc3)N2[C@@H](c2ccc(OCCOC(=O)[C@H]3C[C@H]4C(=O)N[C@@H](CCCCN(C)C)C(=O)N4[C@H]3c3cccc(OCCO)c3)cc2)[C@]12C(=O)Nc1ccc(I)cc12 | -0.756 | 0.67 | -0.0659 | 0.527 | 0.914 | 0.605 | 1.3 | 0.0721 (inactive) | 0.405 | -0.179
O=C1[C@H]2C=C(I)[C@H](C[C@@H]2OCCCCO)[C@@]12CO2 | -0.0695 | 2.01 | 0.209 | -0.484 | -0.542 | -0.456 | 0.576 | 0.988 (inactive) | -0.174 | 0.162
C=CC[C@]1(C(=O)N2CCOCC2)N=C(c2ccc(OCCCO)cc2)O[C@H]1c1ccccc1N=[N+]=[N-] | -0.0247 | 0.572 | 0.102 | 0.642 | 1.24 | 1.8 | 1.25 | -0.322 (inactive) | 1.2 | 0.0596
O=C1[C@@]23C=C(Br)[C@H](C[C@@H]2COC3)[C@]12CO2 | -0.199 | -0.582 | -0.12 | -0.536 | -1.71 | -0.279 | -1.15 | 0.126 (inactive) | -0.541 | -0.0065
COc1ccc(NC(=O)O[C@H]2[C@H](OC(=O)c3cc4ccccc4[nH]3)[C@@H](OC(=O)c3cc4ccccc4[nH]3)[C@@H](OC)O[C@@H]2CO)cc1 | -0.147 | 0.0444 | 0.0014 | 0.528 | 0.23 | 0.765 | 0.543 | 2.22 (inactive) | 0.0417 | 0.21
CN(C)CCCCCCNC(=O)[C@@H]1C[C@@H]2C(=O)N[C@@H](CCCC[N+](C)(C)C)C(=O)N2[C@@H]1c1ccc(O)cc1 | -0.725 | 0.601 | -0.183 | -0.0779 | -1.07 | 0.334 | 1.25 | 4.62 (inactive) | -0.334 | -0.865
COCCOC(=O)N1C(=O)[C@@]2(c3cc(C#CCCO)ccc31)[C@H](c1ccc(OCCO)cc1)N1[C@H](c3ccccc3)[C@H](c3ccccc3)OC(=O)[C@H]1[C@@H]2C(N)=O | -0.139 | 0.947 | -0.0182 | 0.916 | 1.16 | 0.741 | 1.23 | -0.485 (inactive) | 0.177 | -0.239
COC(=O)C(CC#Cc1ccc2c(c1)[C@]1(C(=O)N2)[C@H](c2ccc(O)cc2)N2[C@H](c3ccccc3)[C@H](c3ccccc3)OC(=O)[C@H]2[C@@H]1C(=O)N1CCN(c2ncccn2)CC1)C(=O)OC | 0.136 | 0.215 | -0.0035 | 0.349 | 0.577 | 1.86 | 1.35 | -1.36 (inactive) | 0.599 | 0.351
COCC(=C=CC[C@H](O)c1ccccc1OCCO)CCO | -0.2 | 0.32 | -0.0747 | 0.225 | -0.626 | 1.24 | 0.857 | 0.212 (inactive) | -0.0019 | 0.0373
C=CCNC(=O)[C@H]1[C@@H]2C(=O)O[C@@H](c3ccccc3)[C@@H](c3ccccc3)N2[C@@H](c2ccc(OCCO)cc2)[C@]12C(=O)Nc1ccc(C#CCC(C(=O)OC)C(=O)OC)cc12 | -0.378 | 0.632 | 0.0501 | 0.441 | 1.17 | 1.17 | 1.18 | 0.0693 (inactive) | 0.452 | 0.0373
